The text below walks through data of the supplement of paper PMC5407854, “Inhibitor of ppGalNAc-T3-mediated O-glycosylation blocks cancer cell invasiveness and lowers FGF23 levels” (eLife, 2017).

Whole data set: some 1,700 compounds, median “T2 sensor activation Q score (MG/GFP ratio z-score vs DMSO controls)” near 0.3, cut for the highest 2% near 1.9. What follows is part of a selection rich in the highest values, with near analogues and random picks from the rest.

The assay concerns ppGalNAc-T2 sensor. Kind of assay: T2 sensor activation Q score (MG/GFP ratio z-score vs DMSO controls) (SD units); higher = more sensor activation (inhibition of ppGalNAc-T2 glycosylation). The settings on record: HEK293 sensor cells; 10 µM; 6 h. On the procedure:
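Cells were treated with compound at 10 uM for 6 h, then MG/GFP ratio was read by flow cytometry (10,000 cells per well, duplicate wells). Q = (R - R_neg)/SD_neg relative to DMSO vehicle controls; the signal rises when the glycosyltransferase is inhibited.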
For the molecule `O=C1CC(c2ccc(O)cc2)Oc2cc(O)cc(O)c21` (configuration not stated), the “T2 sensor activation Q score” value was 0.75.
As for `C1C2CC3C1C3/C2=N\N=C1/C2CC3C(C2)C13`, the “T2 sensor activation Q score” value came to 0.3.
Take `c1ccc2[nH]c(-c3ccncc3)nc2c1`: the “T2 sensor activation Q score” value turned out to be -1.1.
Take `CCCCSc1cc(=O)[nH]c(N)n1`: the “T2 sensor activation Q score” value was determined as 1.85.
In the case of `CC1CC(C)(C)C2=NCCN21` (configuration not stated) it was 1.3; in that of `CC(C)(C)c1ccc(OC(=O)c2ccccc2)cc1`, 0.95.
Take `Nc1ccccc1C(=O)Nc1ccc(Cl)cc1Cl`: the “T2 sensor activation Q score” value was 0.45.
Next, `CCOC(=O)Nc1ccc2nc(Sc3ccc(Cl)cc3)sc2c1`: 0.35; `c1ccc(-c2nc3ccccc3s2)nc1`: 0.6.
As for `CCOCc1cc(=O)[nH]c(SC)n1`, the “T2 sensor activation Q score” value was -0.05.
Turning to `S=c1[nH]c2ccccc2n2cccc12`, the “T2 sensor activation Q score” value was 1.1.
With `CCSc1nc(=S)cc(C)[nH]1`, the “T2 sensor activation Q score” value stood at -0.1.
In the case of `CCN(CC)CCNc1c(C)cc(CO)c(Cl)c1C`, the “T2 sensor activation Q score” value is 0.25.
Next, `NC(=O)NC(=O)c1nccnc1C(=O)O`: -0.2.
In the case of `CCCCN1C(=O)CC2CCOC21C` (configuration not stated) it was -0.45.
On to `C=C1SC(=Nc2c(C)cccc2Cl)N(C(=O)c2sc3ccccc3c2Cl)C12CCCCC2`, for which the “T2 sensor activation Q score” value was 1.1.
Consider `Cn1c(=O)c2c(nc(N3CCCCC3)n2C)n(C)c1=O`, for which the “T2 sensor activation Q score” value was -0.7.
In the case of `CN(C)c1ccc(/C=C(\C#N)C(=O)c2ccccc2)cc1` it was -0.3.
In the case of `Cc1c(Cl)cccc1NC(=O)CC1Sc2ccccc2NC1=O` (configuration not stated) it was 2.
Take `Cc1cn(C2CC(O)C(CO)O2)c(=O)n(Cc2ccccc2)c1=O` (configuration not stated): the “T2 sensor activation Q score” value came to 0.85.
Consider `Cc1cc(=O)n2[nH]c(-c3ccc(C(C)(C)C)cc3)cc2n1`, for which the “T2 sensor activation Q score” value is 0.15.
For the molecule `C(=C\CSc1ccccn1)/CSc1ccccn1`, the “T2 sensor activation Q score” value is -0.6.
Take `O=C(Nc1ccc(Br)cc1)Nc1ccccc1Cl`: the “T2 sensor activation Q score” value was -0.9.
In the case of `NC(=O)c1nnsc1-c1ccc(-c2snnc2C(N)=O)cc1` it was 1.7; in that of `CCN1CCCC(Sc2nc3c([nH]2)c(=S)n(C)c(=O)n3C)C1` (configuration not stated), 0.45; in that of `O=C(Nc1ccc(C2=NCCCN2)cc1)Nc1ccc(C2=NCCCN2)cc1`, -0.6.
Next, `O=C(Nc1cccc(-c2nc3ccccc3[nH]2)c1)c1ccc(C(=O)Nc2cccc(-c3nc4ccccc4[nH]3)c2)cc1`: 3.
Next, `CC(C)C[C@H](NC(=O)[C@H](CCc1ccccc1)NC(=O)CN1CCOCC1)C(=O)N[C@@H](Cc1ccccc1)C(=O)N[C@@H](CC(C)C)C(=O)[C@@]1(C)CO1`: -1.65; `Cc1nnc(-n2cccc2)s1`: 1.4.
Regarding `Nc1cc(N)nc(CS)n1`, the “T2 sensor activation Q score” value stood at 1.45.
`S=c1[nH]c2ccccc2c2ccccc12`: the “T2 sensor activation Q score” value was determined as 1.95.
Turning to `CCOC(=O)CCCN(c1[nH]c(C)c(C)c1C#N)S(=O)(=O)c1ccc(C)cc1`, the “T2 sensor activation Q score” value was 1.05.
`Nc1nnc(-c2cccnc2)s1`: the “T2 sensor activation Q score” value is 0.6.
Turning to `CCC1(CC)C(=O)NC(=S)N=C1N`, the “T2 sensor activation Q score” value worked out at 1.7.
For `O=c1[nH]cc(Cl)cc1Cl`, the “T2 sensor activation Q score” value is 0.5.
Next, `O=C(Nc1ccsn1)c1ccc(Cl)cc1Cl`: 1.25; `Cc1c(COC(=O)NC(C)C)c(COC(=O)NC(C)C)c2n1CS(=O)(=O)C2`: -0.4.
Take `NC(N)=N/N=C\c1c(Cl)cccc1Cl`: the “T2 sensor activation Q score” value was 0.25.
In the case of `CC1=CN2C(c3cccc([N+](=O)[O-])c3)=NON(c3ccc(C)cn3)C2C=C1` (configuration not stated) it was 0.85; in that of `NC(=O)c1ccccc1NC(=O)COc1ccc(Cl)cc1`, -0.45; in that of `N#CC(c1ccccc1)C(C/C(=N\O)c1ccccc1)c1ccccc1` (configuration not stated), -0.8.
For `Clc1ccc(Oc2nc3c(Cl)cccc3s2)cc1Cl`, the “T2 sensor activation Q score” value amounted to 0.85.
Take `COc1ccc(C(=S)N2CCN(c3ccccc3C)CC2)cc1`: the “T2 sensor activation Q score” value turned out to be -0.85.
In the case of `CN1C(=C=Cc2cc(I)c(O)c(I)c2)C(C)(C)c2ccccc21` it was 3.65.
On to `C1COCCN1.O=C(O)C(C=C(Cl)Cl)N1CCOCC1` (configuration not stated), for which the “T2 sensor activation Q score” value is 2.65.
Next, `CC(=NNC(N)=O)c1ccc(Cl)c(-n2cccc2)c1`: 0.6.
In the case of `N#CC1C(=O)NC(=O)C(C#N)C12CCCC(C(F)(F)F)C2` (configuration not stated) it was 0.45.
In the case of `OCc1nnn(-c2ccccc2)c1CO` it was 0.8; in that of `COc1cc(-c2ccc(Nc3ccccc3C(=O)O)c(OC)c2)ccc1Nc1ccccc1C(=O)O`, -0.5.
As to `Nc1ccc(C(=O)Nc2cccc(N)c2)cc1`, the “T2 sensor activation Q score” value turned out to be -0.5.
Turning to `Cc1ccc(S(=O)(=O)Oc2cc(N)c3c(n2)CCC3)cc1`, the “T2 sensor activation Q score” value came to 0.3.
Consider `Cn1c(=O)c2[nH]c(N3CCCCC3)nc2n(C)c1=O`, for which the “T2 sensor activation Q score” value was determined as 2.15.
In the case of `Cc1c2oc3c(C)ccc(C(=O)N[C@@H]4C(=O)N[C@H](C(C)C)C(=O)N5CCC[C@H]5C(=O)N(C)CC(=O)N(C)[C@@H](C(C)C)C(=O)O[C@@H]4C)c3nc-2c(C(=O)N[C@@H]2C(=O)N[C@H](C(C)C)C(=O)N3CCC[C@H]3C(=O)N(C)CC(=O)N(C)[C@@H](C(C)C)C(=O)O[C@@H]2C)c(N)c1=O` it was -1.15; in that of `OC[C@@H]1CCC[C@H](n2cnc3c(=S)nc[nH]c32)O1`, 0.75.
As to `NC(=O)c1nc2c([nH]c1=O)CCCC2`, the “T2 sensor activation Q score” value was -0.85.
In the case of `Cc1ccc(Cl)cc1NC(=O)c1cc2ccccc2cc1O` it was -0.35; in that of `Nc1ccc(N=Nc2ccccc2)c2ccccc12`, -0.25.
Next, `COc1c(O)ccc2c1CN1CCc3cc4c(cc3C1C2)OCO4` (configuration not stated): -1.3; `O=C1c2cccc(Sc3ccccc3)c2C(=O)c2c(Sc3ccccc3)cccc21`: -0.5; `O=[N+]([O-])c1cc(-c2cccnc2)n[nH]1`: -0.35.
In the case of `CCOC(=O)N1C/C(=C\c2ccccc2)C(=O)/C(=C/c2ccccc2)C1`, the “T2 sensor activation Q score” value was found to be 2.95.
Next, `COC(=O)c1cc(C)[nH]c2c(C)cc3nc4ccccc4c3c12`: 0.65.
